# Hits are enriched below; roughly 1% of the tested compounds scored in any of these assays.
# E-sel TNF inh – TNF alpha driven E-selectin expression inhibition | AID 1246 | HUVEC TNFa-induced E-selectin immunofluorescence, high content | 120,000 compounds, 0.71% hits | inhibition, % at 2 µM;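 active = inhibition above the batch mean plus 3 SD, and confirmed as a hit on visual image review, cut at about 43% in these data; inconclusive = passes the inhibition cutoff but fails visual image review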
# HUVEC tox TNFa – HUVEC cytotoxicity counter-screen, TNF alpha stimulated; 93,000 compounds, 0.17% hits; HUVEC TNFalpha-stimulated, Hoechst cell count, imaging; cell count reduction, % at 2 µM;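 active = cell count reduction exceeding the screen mean by over 5 SD, scaled to untreated wells per plate, cut at about 78% in these data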;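 also: cells counted after 24 h of TNF alpha exposure following the 1 h pretreatment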
# VCAM1 TNFa inh – reduces TNF alpha induced VCAM1 expression in HUVEC; HUVEC TNFa-induced VCAM-1 immunofluorescence, high-content imaging; inhibition, % at 2 µM; 95,000 compounds, 0.48% hits; AID 802;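 active = inhibition above the batch mean plus 3 SD, with images confirmed as a hit by eye, cut at about 37% in these data; inconclusive = inhibition above that limit but hit not confirmed in images; inactive = inhibition not above that limit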
# cytoskel mod – cytoskeleton assembly modification; AID 836; 91,000 compounds, 0.18% hits; inhibition, % at 2 µM; HUVEC TNFa F-actin phalloidin imaging, high content;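 active = inhibition above the batch mean plus 3 SD and confirmed as a hit by visual image inspection, cut at about 30% in these data, passing the limit was not always enough; inconclusive = above the inhibition threshold but rejected on visual inspection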
# Hits are given with their value; . = inactive; ? = inconclusive; / = no result shown.
SMILES,E-sel TNF inh,HUVEC tox TNFa,VCAM1 TNFa inh,cytoskel mod
N#CCc1nc2c3c4c(sc3ncn2n1)CCCC4,.,.,60,.
Cn1c(=O)[nH]c(=O)c2c1nc(N1CCCCCC1)n2CC(N)=O,.,.,.,.
CC(C)C(C(=O)O)N1CCS(=O)(=O)CC1 (stereo unspecified),79.8,/,/,/
COC(=O)CNC(=O)Cn1ccc2ccccc2c1=O,.,.,.,.
O=C(O)CCC(=O)Nc1ccc(Br)c(Cl)c1,75,.,.,.
C=CCc1ccccc1OCC(O)CN(C(C)C)C(C)C (stereo unspecified),.,.,.,.
Cc1ccc(C(=O)C(C)Sc2nnc(N)s2)cc1 (stereo unspecified),.,/,/,/
CC(C)Cn1cnc2c1c(=O)n(CC(=O)Nc1ccc3c(c1)OCO3)c(=O)n2Cc1ccccc1,70.9,.,.,.
COc1ccc(-c2[nH]ncc2CN2CCC(N3CCSCC3)CC2)c(F)c1,.,/,/,/
O=C(c1ccc(Br)cc1)c1cc([N+](=O)[O-])ccc1N1CCCCC1,.,.,92,.
O=C(COC(=O)c1cccc(S(=O)(=O)NCc2ccccc2)c1)NCC1CCCO1 (stereo unspecified),.,/,/,/
CCNc1nc(CC)nc2c1oc1ccccc12,.,/,/,/
CCOCC(=O)Nc1c(C(=O)OCC)oc2ccccc12,.,.,.,.
CCOC(=O)c1c(C)[nH]c(C(=O)OCCOc2ccccc2C)c1C,67,/,/,/
Cc1ccc(-n2[nH]c(C)c(/C=N/Nc3ccc([N+](=O)[O-])cc3[N+](=O)[O-])c2=O)cc1,.,/,/,/
Cc1ccc(CNC(=O)Cn2ccc3ccccc3c2=O)o1,/,.,.,36
COC(=O)C(NC(=O)c1ccccc1)c1ccccc1 (stereo unspecified),60,.,.,.
Cc1ccc(NC(=O)CSc2nc3ccccc3c3nc(CCc4c(C)n[nH]c4C)nn23)cc1F,82,.,.,.
COc1ccc(NC(=O)c2cc(-c3ccc(OC)c(OC)c3)on2)cc1OC,80.0,.,.,.
Cc1c(C=O)c2ccccn2c1C(=O)c1cccc([N+](=O)[O-])c1,.,/,/,/
c1csc(C(c2nnnn2C2CCCC2)N2CCCC3(CCCCC3)C2)c1 (stereo unspecified),56.6,.,.,.
O=C(c1ccco1)N1c2ccccc2Sc2ccccc21,.,.,.,.
CCCC(C(=O)NC1CCCC1)N(CCCN1CCOCC1)C(=O)c1snc(C(N)=O)c1N (stereo unspecified),/,.,78,.
C[C@@]1([C@@H](NC(=O)c2cccs2)c2ccc(-c3ccccc3)cc2)C[C@H]1C1CCCCC1,.,/,/,/
CCN1C(=O)/C(=C\N(C)C)S/C1=N\S(=O)(=O)c1ccc(C)cc1,.,/,/,/
SMILES,E-sel TNF inh,HUVEC tox TNFa,VCAM1 TNFa inh,cytoskel mod
O=S1(=O)CCN(C(CO)c2ccccc2)CC1 (stereo unspecified),.,/,/,/
Cc1cc(S(=O)(=O)N2CCN(c3ccccc3O)CC2)c(C)s1,57,.,.,.
COc1ccc(-c2nc(-c3cccs3)c(-c3cccs3)[nH]2)cc1O,/,.,.,.
Cc1ccc(NS(=O)(=O)c2ccc3[nH]c(=O)sc3c2)cc1,.,/,/,/
C/C(=N\NC(=O)CC1N=C(Cc2ccccc2)NNC1=O)c1ccc(C)cc1 (stereo unspecified),100,.,.,.
N#CC1=C(N)Oc2c(ccc3ccccc23)C1c1cccs1 (stereo unspecified),.,.,80,.
CC(CCn1cccn1)NC(=O)CCc1nnc(C2CCCCC2)o1 (stereo unspecified),.,/,/,/
CCCC(CCC)c1nc2ccncc2[nH]1,.,/,/,/
Cc1nc(NC(C)C)c2oc3ccccc3c2n1,/,91,78,.
CCC(=O)NCc1nc2ccccc2n1Cc1ccccc1F,65.3,.,.,.
CCC(=O)Nc1sc2c(c1C#N)CC(C)(C)NC2(C)C,/,.,.,.
CCC(C)(C)n1nnnc1C(c1ccc(OC)c(OC)c1)N1CCN(c2ccccc2)CC1 (stereo unspecified),83.3,.,.,.
O=S(=O)(/C(=C/c1ccc(C(F)(F)F)cc1)c1nc2ccccc2[nH]1)c1ccccc1,99,/,/,/
CCC(C)(C)n1nnnc1C(c1ccc(OC)c(OC)c1)N1CCN(c2cccc(OC)c2)CC1 (stereo unspecified),.,.,.,.
CN(C(=S)Nc1ccccc1)c1ccccc1,.,/,/,/
Cc1cc(C)c2nc(C(F)(F)F)nc(NCCCN3CCOCC3)c2c1,.,.,.,.
O=C(Cn1cncn1)NCc1ccccc1Br,.,.,.,.
Cc1cc(NC(=O)CSc2nc3ccccc3c(=O)n2C2CCCC2)no1,.,.,67.7,.
O=C1NCC(COc2cccc3ccccc23)O1 (stereo unspecified),.,/,/,/
CN1CCN(C(=O)CCc2nc3ccccc3c(=O)[nH]2)CC1,.,.,.,.
COc1ccccc1NC(=O)c1ccc(NC(=O)CN2C(=O)CN(C)C2=O)cc1,.,/,/,/
COC(=O)C1=C(C)OC(N)=C(C#N)C1c1ccco1 (stereo unspecified),.,.,.,.
CS(=O)(=O)N1CCc2cc(-c3csc(NC(=O)Cc4cccs4)n3)ccc21,93.5,.,.,.
O=C(CN1C(=O)c2ccccc2C1=O)N1CCN(c2nnc(-c3ccccc3)c3ccccc23)CC1,.,.,.,.
CCOC(=O)c1oc2ccccc2c1NC(=O)Cc1cccs1,/,.,83,.
SMILES,E-sel TNF inh,HUVEC tox TNFa,VCAM1 TNFa inh,cytoskel mod
CC(C)Cc1nnc(NS(C)(=O)=O)s1,52.4,.,.,.
CCOC(=O)Cn1nnnc1CN(CCc1ccccc1)Cc1cc2cc(CC)ccc2[nH]c1=O,.,83,?,/
COc1ccc(NC(=O)C(=O)NCCN2CCN(C(=O)c3cccs3)CC2)cc1,.,.,.,.
O=C1CC(c2ccccc2)Cc2nc3ncnn3cc21 (stereo unspecified),.,.,59.8,.
O=C(Oc1nsnc1N1CCOCC1)N1CCOCC1,77,.,.,.
COc1ccccc1N1C(=O)C2C(c3ccccc3F)NN(C(=O)c3ccc(C)cc3)C2C1=O (stereo unspecified),.,/,/,/
O=C(NCc1nnc(SCC(=O)N2CCCc3ccccc32)o1)c1ccco1,.,/,/,/
COC(=O)c1sccc1NC(=O)c1ccc(Br)s1,.,.,52.6,.
COCCCNC(=S)NC1CC2CCCC(C1)N2Cc1ccco1 (stereo unspecified),.,.,.,68
Cc1cccc(C(=O)N/N=C/c2ccc(OC3CSC3)cc2)c1,.,.,.,.
CCOC(=O)/C=C/S(=O)(=O)c1ccc(NC(C)=O)cc1,76,.,.,.
CCCc1sc(N/N=C/c2ccccn2)nc1-c1ccc(Br)cc1,.,.,93.9,.
Cc1c(Cl)c(C(=O)NNC(=S)NCc2ccco2)nn1C,.,.,.,.
CSc1nc2ccc(NS(=O)(=O)c3cccc(Cl)c3Cl)cc2s1,.,/,/,/
COc1ccc(OC)c2sc(NC(=O)CCS(=O)(=O)c3ccccc3)nc12,93,.,50,.
O=C(Nc1ccncc1)Nc1ccc(F)cc1F,.,.,.,.
COc1ccc2c(CC(=O)Nc3nccs3)coc2c1,.,/,/,/
Cc1cc(NC(=O)Cn2c(=O)c3c(ncn3CC(C)C)n(Cc3ccccc3)c2=O)no1,.,/,/,/
Cc1occc1-c1nnc(SCC(=O)Nc2ccccc2)n1CCc1ccccc1,.,.,.,.
CCN1C(=O)/C(=C\c2cn(-c3ccccc3)nc2-c2cccnc2)SC1=S,83.3,/,/,/
COc1cc(-n2cnnn2)ccc1S(=O)(=O)N1CCOCC1,/,.,.,.
CCNc1nc(C)nc2c1oc1ccccc12,/,92,.,.
